The source of these data is PubChem BioAssay (NCI).

Holding throughout (experiment): NCI-60 one-dose screen, 48 h (100 = growth as untreated, 0 = no growth, -100 = all killed)
Common to all, as to conditions: 10 µM

Assay [1] has as its system HOP-92 NSCLC.
Assay [2] concerns K-562 leukemia.
In assay [3] the test system is MALME-3M melanoma.
For assay [4], the system named is RXF 393 renal.
The test system of assay [5] is SK-MEL-28 melanoma.
The test system of assay [6] is SN12C renal.
For assay [7], the system named is TK-10 renal.
Assay [8] relates to A498 renal.
The test system of assay [9] is RPMI-8226 leukemia.
Assay [10] has as its system OVCAR-3 ovarian.
For assay [11], the system named is BT-549 breast.
In assay [12] the test system is MDA-MB-435 melanoma.
The test system of assay [13] is HCC-2998 colon.
Assay [14] relates to UACC-257 melanoma.
Assay [15] deals with CAKI-1 renal.

About 83,000 compounds went through this panel and 20% of them were active in at least one assay; those are over-represented in the sample as a whole.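 Percent growth is the endpoint: 0 to 100 indicates growth inhibition (40 means 60% inhibition), 0 means no net growth, and negative values indicate cell death.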 Unmarked numbers belong to inactive results. Calls of active or inactive are those of the source. How the source made its calls: active means growth percent below 10; inactive means the rest.

In the case of `CC(=O)O[C@@H]1[C@@H]2O[C@H]2[C@@](C)(O)C(=O)[C@@H](C)C/C=C/[C@H]2[C@@H]3O[C@]3(C)[C@@H](C)C3[C@H](Cc4ccccc4)NC(=O)[C@@]312` (stereo partly drawn), the growth was -28.8% (active) in assay [1]; 68.8% in assay [2]; 71% in assay [3]; 20.3% in assay [4]; 71% in [5]; 62.6% in [6]. The growth in [7] is -8.91% (active); in [8], 3.87% (active); in [9], 81.8%; in assay [10], 54.2%; in assay [11] it was 29.8%; in [12], 70.9%. Further, in assay [13], the growth is 77.4%.

Take `C[C@@H]1CCC/C=C/[C@H]2C[C@@H](O)C[C@@H]2[C@@H](O)/C=C/C(=O)O1`: the growth in [1] is -4.99% (active); in assay [2], 15%; in assay [3] it was -7.08% (active); in [4], -8.61% (active); in assay [5], 18.3%; in assay [6], 11.4%. Moreover, the growth was -45% (active) in assay [7]; -14.7% (active) in [8]; -1.65% (active) in [9]; -1.9% (active) in assay [10]; 6.57% (active) in assay [11]; 17.5% in assay [12]. Further, the growth in [13] is 21.1%.

Consider `Cc1ccc(CNc2nc3ccc(OC/C(=C/F)CN)cc3o2)cn1`, for which the growth in [1] was 93.9%; in assay [2], 108%; in assay [3], 105%; in assay [4], 69.1%; in assay [14] it was 104%; in assay [5], 107%. Further, the growth in [6] is -37.4% (active); in assay [7], 71.9%; in assay [15] it was 68.3%; in assay [8], 58.4%; in [9], 105%; in assay [10] it was 109%. In addition, the growth in assay [12] is 99.6%; in [13] it was 111%.

Consider `COc1cccc2c1cc([N+](=O)[O-])c1c(C(=O)O)cc3c(c12)OCO3`, for which the growth was 95.3% in assay [1]; 97.6% in assay [2]; 95.9% in assay [3]; 104% in assay [4]; 112% in [5]; 113% in [6]. Also, the growth in [7] is 100%; in assay [15] it was 87.1%; in assay [8], 114%; in assay [9] it was 97.7%; in assay [10], 126%; in assay [11], 120%. In addition, the results for the growth in assay [12] and in assay [13] were 107% and 91.3%, respectively.

Regarding `CC1=C(CN(O)C(N)=O)C2=C(C)C3(CC3)[C@](C)(O)C(=O)C2=C1`, the growth was -3.67% (active) in assay [1]; 0.207% (active) in assay [2]; 2.97% (active) in assay [3]; -85.3% (active) in assay [4]; 6.8% (active) in assay [14]; -28.4% (active) in [5]. Further, the growth was 25.1% in [6]; -5.27% (active) in assay [7]; 4.61% (active) in assay [15]; -76.5% (active) in assay [8]; -22.7% (active) in [9]; -3.14% (active) in assay [10]. Also, the growth was 12.9% in [11], -42.8% (active) in assay [12] and -63.1% (active) in assay [13].

Turning to `COc1cc2c(O[C@@H]3OC[C@H](OC(C)=O)[C@H](OC(C)=O)[C@H]3O)c3c(c(-c4ccc5c(c4)OCO5)c2cc1OC)C(=O)OC3`, the growth in assay [1] was -13.3% (active); in [3], 39.3%; in [4], 54.4%; in [14] it was -35.8% (active); in assay [7], 42.3%; in assay [15], 13.8%. Further, the growth in assay [8] was 70.6%; in assay [9] it was -2.08% (active); in [10], 59.4%; in assay [11], 23.4%; in assay [12], 4.94% (active).

Consider `NC1CCc2cc(O)c(O)cc2C1` (stereo not drawn), for which the growth is 1.68% (active) in assay [2]; 81.9% in [4]; 103% in assay [14]; 87.1% in assay [5]; 90.5% in [6]; 94.6% in assay [7]. Also, the growth is 94.1% in assay [15]; 71.9% in assay [8]; 17.2% in [9]; 101% in assay [10]; 86.3% in assay [11]; 81.4% in [12]. Moreover, the growth in [13] was 46.2%.

For the compound `CC1=C2C(=C[C@@](C)(COC(=O)c3ccc(S(=O)(=O)F)cc3)[C@@H]2OC(=O)c2ccc(S(=O)(=O)F)cc2)C(=O)[C@](C)(O)C12CC2`, the growth in assay [1] was -17.1% (active); in assay [2], 23.8%; in assay [3], -57.3% (active); in [14] it was 60%; in assay [5], 7.54% (active); in assay [6], 21%. For the same compound, the growth in assay [7] is -3.99% (active); in [15], -2.73% (active); in assay [9], 67%; in assay [11], -90.2% (active); in [12], 3.18% (active); in assay [13], -60% (active).

For `CC1=C2C(=C[C@@](C)(C=O)[C@@H]2O)C(=O)[C@](C)(O)C12CC2`, the growth is -8.36% (active) in assay [1]; 24.2% in assay [2]; -32.6% (active) in assay [3]; -77% (active) in assay [4]; 6.75% (active) in assay [14]; -8.99% (active) in [5]. Further, the growth in assay [6] was 26.1%; in assay [7], 2.16% (active); in [15], 12.6%; in [8], -57% (active); in [10], -10.1% (active); in [11] it was -6.13% (active). Moreover, in assay [13], the growth was -25.1% (active).
